About 83,000 compounds went through this panel and 20% of them were active in at least one assay; those are over-represented in the sample as a whole.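 Values shown are percent growth following 48 h exposure of cells in 96-well plates to a single concentration of compound; below 10 was considered active.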 Unmarked numbers belong to inactive results. Activity calls are given as the source filed them.

Among the test systems are SK-MEL-2 melanoma; EKVX NSCLC; SN12C renal; UO-31 renal; TK-10 renal; ACHN renal; CAKI-1 renal; A498 renal; CCRF-CEM leukemia; MOLT-4 leukemia.
Holding throughout (experiment): NCI-60 one-dose screen, 48 h (100 = growth as untreated, 0 = no growth, -100 = all killed)
What all share (details): 10 µM unless noted

For the molecule `CN(c1cc2ncc(=O)[nH]c2cc1NC(N)=NCc1ccc(Cl)cc1)C1CCCCC1`, the growth in the test with SK-MEL-2 melanoma was 92.7%; with EKVX NSCLC, 82.6%; in the test on SN12C renal it was 67.9%; with UO-31 renal it was 91%; with TK-10 renal, 85.2%; with ACHN renal, 98.3%. Further, the growth is 98.5% in the test with CAKI-1 renal, 80.5% in the test on A498 renal, 21.9% with CCRF-CEM leukemia and 35.5% in the test with MOLT-4 leukemia.
As to `Ic1ccc(OCCCCn2ccnc2)cc1`, the growth was 80.7% in the test with SK-MEL-2 melanoma; 62.1% in the test on EKVX NSCLC; 76.6% in the test with SN12C renal; 63.8% with UO-31 renal; 45.3% in the test on TK-10 renal; 59.4% with ACHN renal. The growth is 70% in the test on CAKI-1 renal, 36.2% in the test on A498 renal, 55.1% in the test on CCRF-CEM leukemia and 82.2% in the test with MOLT-4 leukemia.
With `CC(=O)O[C@@H]1C[C@]2(C(C)C)O[C@@]1(C)[C@@H]1CCC(C)=C1[C@@H]2OC(=O)/C=C/c1ccccc1`, the growth with SK-MEL-2 melanoma was 89.7%; in the test on EKVX NSCLC it was 83.5%; with SN12C renal, 48.4%; with UO-31 renal it was 60.5%; in the test on TK-10 renal, 95.4%; in the test on ACHN renal it was 34.6%. In addition, the growth in the test with CAKI-1 renal is 71.3%; in the test with A498 renal, -4.32% (active); with CCRF-CEM leukemia, 84.9%; in the test on MOLT-4 leukemia, 83.8%.
In the case of `CSc1nc(N)c(NS(=O)(=O)c2ccc(C(C)=O)cc2)c(=O)[nH]1`, the growth is 100% in the test with SK-MEL-2 melanoma; 97.2% in the test with EKVX NSCLC; 101% in the test with SN12C renal; 100% in the test with UO-31 renal; 119% in the test with TK-10 renal; 108% in the test on ACHN renal. The growth was 90.1% in the test with CAKI-1 renal, 105% in the test with A498 renal, 109% in the test with CCRF-CEM leukemia and 112% in the test with MOLT-4 leukemia.
As for `CCOc1nc(-c2ccccc2)cc2c(O)c(C(=O)N/N=C/c3ccccc3)[nH]c(=O)c12`, the growth was 36.5% in the test with SK-MEL-2 melanoma; 96.1% in the test on EKVX NSCLC; 110% with SN12C renal; 93.2% with UO-31 renal; 151% in the test with TK-10 renal; 107% in the test with ACHN renal. Besides, the growth in the test on CAKI-1 renal is 104%; in the test with A498 renal it was 91.3%; with CCRF-CEM leukemia it was 106%; with MOLT-4 leukemia it was 79.7%.
With `NC(=O)c1c(NC(=O)c2ccc3ccccc3c2)sc2c1CCC(=O)C2`, the growth in the test with SK-MEL-2 melanoma is 103%; in the test on EKVX NSCLC, 86.2%; in the test on SN12C renal it was 50.5%; in the test with UO-31 renal, 27.3%; with TK-10 renal it was 95.7%; with ACHN renal it was 34.2%. In addition, the growth in the test on CAKI-1 renal was 16.3%; with A498 renal, 95.2%; in the test on CCRF-CEM leukemia, 15%; in the test on MOLT-4 leukemia, 36.6%.
Consider `O=C1NC(=C(Cl)Cl)/C(=N\S(=O)(=O)NCc2ccccc2)N1`, for which the growth is 103% in the test with SK-MEL-2 melanoma; 118% in the test on EKVX NSCLC; 90.7% with SN12C renal; 94.1% with UO-31 renal; 107% in the test on TK-10 renal; 110% in the test on ACHN renal. For the same molecule, the growth with CAKI-1 renal was 101%; in the test with A498 renal it was 104%; with CCRF-CEM leukemia it was 75%; in the test with MOLT-4 leukemia, 85.5%.
Turning to `CCNCCNc1cc(-c2ccc(C(F)(F)F)cc2)c(C#N)c2nc3ccccc3n12`, the growth in the test with SK-MEL-2 melanoma is -47.6% (active); in the test on EKVX NSCLC, -66% (active); in the test with SN12C renal it was -62% (active); in the test with UO-31 renal, -88.3% (active); in the test on TK-10 renal, -67.3% (active); in the test with ACHN renal, -88.8% (active). In addition, the growth is -96.9% (active) in the test on CAKI-1 renal, -88.4% (active) with A498 renal, -42.9% (active) in the test with CCRF-CEM leukemia and -32.7% (active) in the test with MOLT-4 leukemia.
`CCCNc1nc2ccccc2c2c1S(=O)(=O)c1ccc(Cl)cc1C2=O`: the growth in the test with SK-MEL-2 melanoma is 8.94% (active); with EKVX NSCLC, 25.8%; in the test with SN12C renal, -1.38% (active); with UO-31 renal it was 10.9%; in the test with TK-10 renal it was 17.3%; in the test on ACHN renal, 10.7%. Besides, the growth in the test with CAKI-1 renal is 18.2%; with A498 renal it was 31.1%; in the test on CCRF-CEM leukemia, -5.94% (active); with MOLT-4 leukemia it was 4.02% (active).
In the case of `CCn1cc(C(=O)O)c(=O)c2cc(F)c(N3CCN(CC(=O)Nc4ccc(S(=O)(=O)Nc5nccc(C)n5)cc4)C(C)C3)c(F)c21` (stereo not given), the growth in the test on SK-MEL-2 melanoma was 119%; with EKVX NSCLC, 111%; in the test on SN12C renal it was 98%; with UO-31 renal it was 83.3%; with TK-10 renal, 129%; in the test on ACHN renal, 102%. The growth in the test on CAKI-1 renal is 88.6%; with A498 renal, 111%; in the test on CCRF-CEM leukemia it was 102%; in the test on MOLT-4 leukemia, 123%.
As for `CCOC(=O)C#Cc1c(C(=O)OCC)nnn1Cc1ccc([N+](=O)[O-])cc1`, the growth in the test with SK-MEL-2 melanoma was 109%; with EKVX NSCLC, 106%; in the test on SN12C renal it was 58.6%; with UO-31 renal, 4.18% (active); in the test on TK-10 renal it was -10.9% (active); in the test on ACHN renal, -53.6% (active). In addition, the growth in the test on CAKI-1 renal was -52% (active); with A498 renal, 107%; in the test on CCRF-CEM leukemia it was -21.3% (active); in the test on MOLT-4 leukemia, 14.9%.
As to `COC12C=C/C(=C(/C(=O)OCc3ccncn3)C(=O)CCCCCCCCC3(OC)C=C/C(=C(/C(=O)OCc4ccncn4)C(=O)CCCCCCCC1)O3)O2`, the growth was 11.6% in the test with SK-MEL-2 melanoma; -15.5% (active) with EKVX NSCLC; -10.7% (active) in the test on SN12C renal; -50.7% (active) in the test with UO-31 renal; 9.83% (active) with TK-10 renal; -74.8% (active) in the test on ACHN renal. Besides, the growth in the test with CAKI-1 renal was -28.4% (active); in the test on A498 renal, -86.3% (active); with CCRF-CEM leukemia it was -15.2% (active); with MOLT-4 leukemia, -7.71% (active).
Take `C=C1C(=O)O[C@H]2[C@H]1CC/C(COC(=O)/C=C\C(=O)NCc1ccc(Cn3c(=O)sn(CCI)c3=O)cc1)=C\CC[C@@]1(C)O[C@@H]21`: the growth with SK-MEL-2 melanoma was 75%; with EKVX NSCLC, 61.7%; in the test on SN12C renal, 57.9%; in the test with UO-31 renal it was 55.1%; in the test with TK-10 renal, 19.4%; in the test on ACHN renal, 15.9%. The growth in the test on CAKI-1 renal was 25.7%; with A498 renal it was 143%; with CCRF-CEM leukemia, -28.2% (active); in the test on MOLT-4 leukemia, 3.38% (active).

For the origin of these results see PubChem BioAssay (NCI).
